HCMV antiviral – blocks human cytomegalovirus replication; 4.5% of 410,000 active; HFF cells, HCMV-luciferase reporter, 72 h; hits give low values; activity change, negative = inhibition, % at 57.5 µM; in the data active = activity change below about -60%; inconclusive = no clear call, values can overlap the other calls; inactive = above about -39%
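Human foreskin fibroblasts infected with luciferase-reporter HCMV at MOI 1 PFU/cell, compounds at two doses. Luciferase measured 72 h post infection; normalized to buffer-only basal and Salinomycin (10uM) controls.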
Vaccinia Venus – vaccinia inhibition (Venus reporter) | 0.46% of 330,000 active | AID 720580 | Vaccinia virus Venus reporter expression, fluorescence | Potency, µM (titrated, usually from 36.5 µM), without a hit: top-dose activity change, negative = inhibition, actives largely listed as inhibitors; calls by dose curve; tested in A549 cells; also: potency is read from the fitted curve at half-maximal effect; nearly all actives have a fitted effect of over 30% in size
MARV entry inh – inhibitors of Marburg virus binding or cell entry. AID 540276. 1.8% of 300,000 active. Potency, µM (titrated, usually from 37.8 µM), for the others: at the top dose activity change, negative = inhibition, hits mostly inhibitors. Marburg virus pseudotyped entry inhibition, cell reporter; calls by dose curve; tested in HEK293 cells; also: potency is read from the fitted curve at half-maximal effect
LASV entry inh – inhibitors of Lassa virus binding or cell entry; Potency, µM (series often up to 37.9 µM), inactives show at the highest dose activity change, negative = inhibition, most hits filed as inhibitors; 1.2% of 300,000 active; Lassa virus pseudotype entry inhibition, cell reporter; calls by dose curve; tested in HEK293 cells; also: potency is read from the fitted curve at half-maximal effect; nearly all actives have a fitted effect of over 50% in size
FMDV inh – antivirals against foot and mouth disease virus | FMDV antiviral cell-based qHTS | Potency, µM (series often up to 57.9 µM), inactives show at the highest dose activity change, negative = inhibition, most hits filed as inhibitors | 1.2% of 410,000 active | AID 1159524; calls by dose curve; tested in HEK293T cells; also: read-out not given here; potency is read from the fitted curve at half-maximal effect; nearly all actives have a fitted effect of over 45% in size
Vaccinia mCherry – vaccinia inhibition (mCherry reporter); Vaccinia virus mCherry reporter infection, fluorescence; Potency, µM (doses to about 36.5 µM), without a hit: at the highest dose activity change, negative = inhibition, actives largely listed as inhibitors; 0.63% of 310,000 active; AID 720579; calls by dose curve; tested in A549 cells; also: potency is read from the fitted curve at half-maximal effect; nearly all actives have a fitted effect of over 35% in size
* = called active by the depositor; i = inactive; ? = inconclusive; nt = not tested or not shown; + = active, no number; ! = not active in a repeat; [ ] = another dose, or the depositor's remark. This is a sample that favours compounds with a hit; in the whole collection about 6.5% have one here. % is scaled to controls: 0 for no effect and ±100 for the full control effect.

SMILES	HCMV antiviral	Vaccinia Venus	MARV entry inh	LASV entry inh	FMDV inh	Vaccinia mCherry
N#Cc1c(C(F)(F)F)cc(-c2cccs2)nc1SCC(=O)Nc1cccc(Cl)c1	-22	-20%	20%[46.1 µM]	4%[46.1 µM]	1%	-18%
Cc1[nH]c2c(F)cccc2c1CC(=O)NCCN1Cc2ccccc2OC(C)C1 (configuration not stated)	nt	-12%	nt	nt	9%	-11%
O=C(O)CN(c1ccc2c(c1)OCCO2)S(=O)(=O)c1ccccc1	-69*	-16%	13%	16%	-1%	-17%
FC(F)(F)c1ccccc1NC1=NCCCS1	-63*	1%	-22%[46.1 µM]	23%	-11%	13%
O=C(CSc1c2c(nc3cc(Cl)ccc13)CCCC2)NCc1ccccc1Cl	-80*	-20%	?	?	?	-17%
Cc1ccc(S(=O)(=O)NC(CCCNC(=O)OCc2ccccc2)C(=O)O)cc1 (configuration not stated)	-37	nt	nt	nt	nt	nt
Cc1cc(Cl)ccc1NS(=O)(=O)c1ccc2c(c1)CC(C)N2C(=O)C1CCC1 (configuration not stated)	-27	-13%	nt	-21%[46.1 µM]	-7%	-24%
Cc1ccccc1C(=O)NCC(=O)Nc1ccc(C)c(S(=O)(=O)N2CCCCCC2)c1	-12	-16%	?	?	35µM*	-11%
O=C(/C=C/c1ccc(Cl)cc1)Nc1cc(S(=O)(=O)N2CCOCC2)ccc1N1CCOCC1	-31	?	?	4.5µM*	-16%	?
O=C(c1ccc2c(c1)N(Cc1ccc(F)cc1)C(=O)c1ccccc1S2(=O)=O)N1CCC(Cc2ccccc2)CC1	-64*	-10%	?	?	?	-20%
Clc1ccc(COC(Cn2ccnc2)c2ccc(Cl)cc2Cl)cc1 (configuration not stated)	-23	?	-40%	-29%	32µM*!	-10%
CC(C)C(=O)N1c2ncnn2C2(CCCCC2)[C@@H]2CCCC[C@@H]21	-111*	-11%	0%[46.1 µM]	29%[46.1 µM]	-27%	-15%
COc1ccc(N(C(=O)/C=C/C(=O)Nc2cc(C)on2)C(C(=O)NC2CCCC2)c2ccccc2C)cc1 (configuration not stated)	-64*	?	9.2µM*	?	20%	?
Cc1ccn2c(NCc3ccco3)c(-c3ccccc3)nc2c1	nt	-8%	nt	nt	nt	-13%
N#CCSc1nnc(-c2ccc3c(c2)OCO3)o1	-35	?	?	21%	42%	11µM*
COC[C@@H](O)[C@H]1OCc2ccccc2[C@H]1C=Cc1ccccc1	nt	nt	7%[14.2 µM]	nt	nt	nt
Cc1ccc(NS(=O)(=O)c2ccc(-c3cc(C)no3)cc2)c(C)c1	-65*	-28%	nt	?	-27%	-23%
Cc1cccc(N2CCN(C3(c4ccccc4)C(=O)c4ccccc4C3=O)CC2)c1C	-3	5%	nt	0%[46.1 µM]	-10%	1%
COc1ccccc1CNc1nc(NCCOc2ccccc2Cl)c2sccc2n1	-61*	?	nt	nt	22µM*	?
CCCCN(C)CC(O)Cn1cc(/C=C/C(=O)c2ccc(OC)c(OC)c2)c2ccccc21 (configuration not stated)	-108*	-20%	4.5µM*	?	-4%	?
c1ccc(CC[n+]2ccncc2)cc1	nt	-13%	nt	nt	nt	i
COc1ccc(C(=O)C[n+]2cccc3cc(OC)ccc32)cc1	-66*	-14%	-14%	-11%	-11%	-21%
CN(C)CC(C(=O)Cc1ccccc1)c1ccccc1 (configuration not stated)	-97*	?	?	-1%[46.1 µM]	28µM*	-23%
COc1ccc(NC(=S)N(CCN2CCOCC2)Cc2ccccc2F)cc1	-9	-5%	?	?	14%	-13%
Cc1cc(C)cc(-n2ccnc2SCC(=O)Nc2ccc(C)c(Cl)c2)c1	-21	2%	nt	16%[46.1 µM]	-20%	-18%
SMILES	HCMV antiviral	Vaccinia Venus	MARV entry inh	LASV entry inh	FMDV inh	Vaccinia mCherry
CCC(=O)N(CCC(c1ccccc1)c1ccc2c(c1)OCO2)Cc1ccc(OC(C)C)cc1 (configuration not stated)	-8	-23%	-10%[46.1 µM]	?	-10%	-20%
C=CCOC(=O)C1=C(C)NC(SCC(=O)Nc2ccc(C)c(Cl)c2)=C(C#N)C1c1ccco1 (configuration not stated)	?	?	10µM*	-25%	-12%	?
CC(C)CCn1c(SCC(=O)N2CC(=O)Nc3ccccc32)nc2scc(-c3cccs3)c2c1=O	-8	-7%	-17%	24%	-13%	-1%
COc1ccc(/C=C/c2nc3ccccc3n2C)cc1	-85*	?	?	0.11µM*	1.8µM*	?
Cc1cc(NC(=O)c2cccc(Cl)c2)n[nH]1	59	-14%	nt	nt	73%	i
O=C1Nc2ccccc2/C1=C/c1nc2ccccc2c(=O)n1-c1ccc(O)cc1	?	-26%	?	?	2%	-29%
C[C@H](NC(=O)OC(C)(C)C)C(=O)N/N=C/C1=Cc2ccccc2OC1	-78*	nt	nt	nt	-3%	nt
CCOc1cc(/C=C/C(=O)O)ccc1OCCO	-31	nt	2%	11%	-4%	nt
C=C(C)C(O)C=Cc1ccccc1OC (configuration not stated)	nt	nt	6%[14.2 µM]	nt	nt	nt
COC(=O)c1ccc(NC(=O)NC(C)c2c(-n3cccc3)sc(C)c2C)cc1 (configuration not stated)	-38	-13%	-16%[46.1 µM]	nt	13%	-15%
COc1ccc(OC)c(C(c2nnnn2C2CCCC2)N2CCN(c3ccccc3)CC2)c1 (configuration not stated)	-6	-31%	10µM*	?	-5%	nt
COCC(=O)Nc1cc(C(=O)N2CCCCC2c2nccn2C)cc2nc(-c3ccccc3)n(C)c12 (configuration not stated)	nt	-24%	nt	nt	4%	-25%
Cc1cn2c(=O)cc(COc3cccc(NC(=O)c4ccc(C(C)(C)C)cc4)c3)nc2s1	-20	-9%[7.34 µM]	?	7%[46.1 µM]	-4%	i[7.34 µM]
CN1CCN(c2ccc(S(=O)(=O)N3CCCCC3)cc2NC(=O)/C=C/c2ccc(Cl)c([N+](=O)[O-])c2)CC1	-80*	-27%	?	13µM*	?	-10%
CC(=O)Nc1ccc(NC(=O)c2sc3nc4n(c(=O)c3c2C)CCCCC4)cc1	-82*	nt	-20%	?	-13%	nt
CCN1CCN(c2csc3ccc(Br)cc3c2=O)CC1	5	-21%	nt	21%[46.1 µM]	39%	-25%
Cc1nc(N2CCN(C(=O)c3ccco3)CC2)c2c3c(sc2n1)CC(C)CC3 (configuration not stated)	?	nt	13µM*	?	?	nt
Oc1ccc(N=Nc2n[nH]c(-c3ccc(Cl)cc3)n2)cc1	-95*	nt	2%	nt	56%	nt
CCN1C(=S)SC(=O)C1=C1C=C(C)N(CCO)C(C)=C1	-68*	-17%	?	?	nt	-1%
C=C1C2c3ccccc3C(CC2(C)O[Si](C)(C)C)N1C(=O)OC (configuration not stated)	nt	nt	22%[14.2 µM]	nt	nt	nt
O=C(Nc1cccc(S(=O)(=O)N2CCCCC2)c1)c1ccc(S(=O)(=O)C(F)F)cc1	-64*	-28%	4.5µM*	?	28µM*	-22%
Cc1cccc(N2CCN(C(=O)C3CCN(c4ncnc5c4nc4n5CCCCC4)CC3)CC2C)c1 (configuration not stated)	-96*!	?	?	10µM*	32µM*	?
CCCCCCCCCC[Si](C)(C)CCC(=O)NC(Cc1ccc(C)cc1)c1ccccc1 (configuration not stated)	nt	nt	7.9µM*!	-28%	nt	nt
COc1cccc(NC(=O)c2c(C(=O)Nc3ccccc3)sc3nc(C)cc(=O)n23)c1	-24	-5%	2%[46.1 µM]	-3%[46.1 µM]	-21%	-8%
CC(CNC(=O)Cc1ccc(NC(=O)N2CCSc3ncccc32)cc1)c1ccccc1 (configuration not stated)	0	-10%	nt	-14%[46.1 µM]	?	-13%

Bioassay records (PubChem)
